Drawing on PMC7862700, “An all-to-all approach to the identification of sequence-specific readers for epigenetic DNA modifications on cytosine”, this text covers binding signal for 14 sequences.

What all share (test): DAPPL (digital affinity profiling via proximity ligation, sequencing); 10 mM Tris-HCl pH 7.5, 50 mM NaCl, 1 mM DTT, 4% glycerol, room temperature, 30 min; GST-TFs on glutathione beads, 16-mer random dsDNA library, 0.1% formaldehyde crosslink after washing; high values mean tight binding
Holding throughout (details): protein: recombinant; tags: N-terminal GST; dsDNA, one strand shown

In one experiment the target is T1, ERF (Homo sapiens, UniProt P50548 1-548).
T1 sequence: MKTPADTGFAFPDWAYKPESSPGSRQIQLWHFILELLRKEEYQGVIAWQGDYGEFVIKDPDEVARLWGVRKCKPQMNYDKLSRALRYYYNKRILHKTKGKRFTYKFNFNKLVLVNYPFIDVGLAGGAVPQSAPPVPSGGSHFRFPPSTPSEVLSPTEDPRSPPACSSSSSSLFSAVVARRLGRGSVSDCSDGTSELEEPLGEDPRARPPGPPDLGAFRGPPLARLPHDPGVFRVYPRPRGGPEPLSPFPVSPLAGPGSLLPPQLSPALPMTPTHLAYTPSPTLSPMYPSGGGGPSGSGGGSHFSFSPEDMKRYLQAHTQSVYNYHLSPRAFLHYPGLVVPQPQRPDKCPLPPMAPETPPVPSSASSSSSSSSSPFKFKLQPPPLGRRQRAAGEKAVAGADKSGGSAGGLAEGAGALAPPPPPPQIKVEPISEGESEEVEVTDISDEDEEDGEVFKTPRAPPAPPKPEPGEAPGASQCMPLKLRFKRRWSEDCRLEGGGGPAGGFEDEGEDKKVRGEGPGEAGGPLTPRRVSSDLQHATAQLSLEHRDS
Put shortly: (§1)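 GST fusions of human transcription factors were expressed in yeast and captured with glutathione beads. Once given DNA barcodes and pooled alongside a tag-only sample, they were incubated for 30 min at room temperature with 200 nmole of a random double-stranded 16-mer DNA library in Tris/NaCl/DTT/glycerol buffer, then washed, crosslinked (0.1% formaldehyde), proximity-ligated, PCR-amplified and sequenced on an Illumina NextSeq500. The binding signal of each hexamer is its read frequency for a factor divided by its frequency for the tag-only sample.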

Another experiment has as its target T2, ETV3L (Homo sapiens, UniProt Q6ZN32 1-361).
T2 sequence: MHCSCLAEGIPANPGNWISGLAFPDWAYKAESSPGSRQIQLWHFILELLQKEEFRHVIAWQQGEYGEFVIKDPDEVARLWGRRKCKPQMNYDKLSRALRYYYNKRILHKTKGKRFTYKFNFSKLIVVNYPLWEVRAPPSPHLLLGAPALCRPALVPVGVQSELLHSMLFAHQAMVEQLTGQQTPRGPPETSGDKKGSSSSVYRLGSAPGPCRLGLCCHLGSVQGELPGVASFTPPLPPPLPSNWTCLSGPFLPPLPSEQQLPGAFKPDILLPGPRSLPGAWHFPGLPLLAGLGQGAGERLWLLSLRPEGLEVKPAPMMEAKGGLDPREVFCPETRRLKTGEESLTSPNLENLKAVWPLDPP
Put shortly:
as §1

The next experiment has as its target T3, ETS2 (Homo sapiens, UniProt P15036 1-469).
T3 sequence: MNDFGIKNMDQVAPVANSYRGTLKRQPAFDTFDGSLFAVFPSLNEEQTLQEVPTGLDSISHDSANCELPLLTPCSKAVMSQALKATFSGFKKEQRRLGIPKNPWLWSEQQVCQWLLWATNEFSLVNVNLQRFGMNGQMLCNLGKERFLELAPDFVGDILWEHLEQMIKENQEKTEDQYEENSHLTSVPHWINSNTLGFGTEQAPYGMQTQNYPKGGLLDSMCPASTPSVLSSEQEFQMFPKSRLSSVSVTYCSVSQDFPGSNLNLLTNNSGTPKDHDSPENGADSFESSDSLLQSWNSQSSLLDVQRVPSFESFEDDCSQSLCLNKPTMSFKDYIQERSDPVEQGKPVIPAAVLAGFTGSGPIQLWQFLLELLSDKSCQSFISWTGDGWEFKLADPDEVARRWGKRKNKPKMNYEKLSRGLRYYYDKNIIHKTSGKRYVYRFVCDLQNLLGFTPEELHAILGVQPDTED
The procedure, abridged:
as §1

The target in another experiment is T4, ETV7 (Homo sapiens, UniProt Q9Y603 1-341).
T4 sequence: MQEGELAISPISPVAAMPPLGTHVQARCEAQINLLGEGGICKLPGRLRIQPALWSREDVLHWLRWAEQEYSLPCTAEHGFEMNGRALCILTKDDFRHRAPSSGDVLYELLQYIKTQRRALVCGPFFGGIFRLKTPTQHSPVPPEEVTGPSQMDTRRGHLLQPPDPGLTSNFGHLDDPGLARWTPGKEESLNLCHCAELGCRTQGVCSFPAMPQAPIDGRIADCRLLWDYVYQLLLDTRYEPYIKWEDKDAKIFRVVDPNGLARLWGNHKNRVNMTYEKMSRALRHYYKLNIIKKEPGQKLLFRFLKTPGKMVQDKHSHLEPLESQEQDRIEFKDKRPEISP
The procedure, abridged: as §1

A further experiment has as its target T5, ELF5 (Homo sapiens, UniProt Q9UKW6-2 1-255).
T5 sequence: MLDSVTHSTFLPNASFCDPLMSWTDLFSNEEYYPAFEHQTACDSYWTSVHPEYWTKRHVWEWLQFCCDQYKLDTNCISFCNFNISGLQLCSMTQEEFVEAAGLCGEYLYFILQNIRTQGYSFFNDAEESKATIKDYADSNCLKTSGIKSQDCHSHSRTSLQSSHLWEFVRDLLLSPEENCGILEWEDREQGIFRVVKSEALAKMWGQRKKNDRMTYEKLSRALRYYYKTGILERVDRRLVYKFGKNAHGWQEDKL
Put shortly: as §1

Another experiment addresses T6, ETV3 (Homo sapiens, UniProt P41162-2 1-143).
T6 sequence: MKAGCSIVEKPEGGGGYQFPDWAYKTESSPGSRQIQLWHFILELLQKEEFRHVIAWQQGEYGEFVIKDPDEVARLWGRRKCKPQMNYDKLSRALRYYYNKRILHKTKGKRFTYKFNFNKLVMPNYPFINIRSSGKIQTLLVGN
Put shortly:
as §1

The target in a further experiment is ETV6 (Homo sapiens, UniProt P41212 1-452). Put shortly: as §1
Another experiment concerns the target T7, SPDEF (Homo sapiens, UniProt O95238 1-335).
T7 sequence: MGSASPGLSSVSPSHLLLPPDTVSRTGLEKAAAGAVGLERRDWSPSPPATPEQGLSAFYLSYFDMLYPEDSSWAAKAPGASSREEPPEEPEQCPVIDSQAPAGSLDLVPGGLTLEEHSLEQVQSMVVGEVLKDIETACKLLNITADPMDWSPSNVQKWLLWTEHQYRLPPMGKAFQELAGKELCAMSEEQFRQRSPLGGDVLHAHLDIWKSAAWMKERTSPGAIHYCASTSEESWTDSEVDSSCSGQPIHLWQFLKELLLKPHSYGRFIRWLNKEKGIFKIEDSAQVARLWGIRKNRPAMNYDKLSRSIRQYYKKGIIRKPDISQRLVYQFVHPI
The procedure, abridged:
as §1

Chain of ETV6 (P41212 whole entry): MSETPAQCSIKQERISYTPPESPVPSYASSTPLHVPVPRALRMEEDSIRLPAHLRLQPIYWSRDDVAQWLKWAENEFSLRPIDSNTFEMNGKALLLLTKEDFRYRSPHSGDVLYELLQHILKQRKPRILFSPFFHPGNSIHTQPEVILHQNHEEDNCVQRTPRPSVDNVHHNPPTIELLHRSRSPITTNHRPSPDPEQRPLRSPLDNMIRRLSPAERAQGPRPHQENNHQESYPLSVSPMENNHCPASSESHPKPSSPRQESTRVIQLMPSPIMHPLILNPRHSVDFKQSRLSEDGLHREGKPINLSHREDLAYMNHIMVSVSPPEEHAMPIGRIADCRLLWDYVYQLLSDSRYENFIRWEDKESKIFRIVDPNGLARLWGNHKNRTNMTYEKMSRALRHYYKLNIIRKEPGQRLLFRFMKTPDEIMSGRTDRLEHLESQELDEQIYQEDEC

In the case of GATAAT, the binding signal with ERF was 1.11 fold enrichment (6-mer frequency, TF over GST control); in the experiment with ETV3L it was 1.12 fold enrichment (6-mer frequency, TF over GST control); with ETS2, 1.18 fold enrichment (6-mer frequency, TF over GST control); with ETV7, 1.12 fold enrichment (6-mer frequency, TF over GST control); in the experiment with ELF5, 1.08 fold enrichment (6-mer frequency, TF over GST control); in the experiment with ETV3, 1.15 fold enrichment (6-mer frequency, TF over GST control). In the experiment with ETV6, the binding signal was 1.05 fold enrichment (6-mer frequency, TF over GST control).

As to TGATCG, the binding signal is 1.24 fold enrichment (6-mer frequency, TF over GST control) with ERF; 1.09 fold enrichment (6-mer frequency, TF over GST control) in the experiment with ETV3L; 1.03 fold enrichment (6-mer frequency, TF over GST control) in the experiment with ETS2; 1.03 fold enrichment (6-mer frequency, TF over GST control) with ETV7; 1.04 fold enrichment (6-mer frequency, TF over GST control) with ELF5; 1.11 fold enrichment (6-mer frequency, TF over GST control) with ETV3. In the experiment with ETV6, the binding signal is 1.12 fold enrichment (6-mer frequency, TF over GST control).

On to TAGTGC, for which the binding signal in the experiment with ERF was 1.12 fold enrichment (6-mer frequency, TF over GST control); with ETV3L, 1.05 fold enrichment (6-mer frequency, TF over GST control); in the experiment with ETS2, 1.08 fold enrichment (6-mer frequency, TF over GST control); in the experiment with SPDEF, 1.06 fold enrichment (6-mer frequency, TF over GST control); in the experiment with ETV3, 1.05 fold enrichment (6-mer frequency, TF over GST control); with ETV6, 1.12 fold enrichment (6-mer frequency, TF over GST control).

For GTCACT, the binding signal with ERF was 1.07 fold enrichment (6-mer frequency, TF over GST control); with ETV3L, 1.08 fold enrichment (6-mer frequency, TF over GST control); in the experiment with ETS2, 1.13 fold enrichment (6-mer frequency, TF over GST control); with ETV7 it was 1.09 fold enrichment (6-mer frequency, TF over GST control); with ELF5 it was 1.07 fold enrichment (6-mer frequency, TF over GST control); with ETV3, 1.01 fold enrichment (6-mer frequency, TF over GST control).

In the case of CGAACT, the binding signal with ERF was 1.16 fold enrichment (6-mer frequency, TF over GST control); with ETV3L it was 1.12 fold enrichment (6-mer frequency, TF over GST control); with ETS2, 1.18 fold enrichment (6-mer frequency, TF over GST control); in the experiment with ETV7, 1.15 fold enrichment (6-mer frequency, TF over GST control); with ELF5, 1.07 fold enrichment (6-mer frequency, TF over GST control); in the experiment with ETV3, 1.18 fold enrichment (6-mer frequency, TF over GST control). Also, the binding signal with ETV6 is 1.13 fold enrichment (6-mer frequency, TF over GST control).

As for TTGAGG, the binding signal in the experiment with ERF was 1.12 fold enrichment (6-mer frequency, TF over GST control); with ETV3L it was 1.03 fold enrichment (6-mer frequency, TF over GST control); in the experiment with ETS2, 1.04 fold enrichment (6-mer frequency, TF over GST control); with ETV7 it was 1.03 fold enrichment (6-mer frequency, TF over GST control); with ELF5, 1.11 fold enrichment (6-mer frequency, TF over GST control); in the experiment with ETV3, 1.12 fold enrichment (6-mer frequency, TF over GST control). Moreover, the binding signal with ETV6 was 1.13 fold enrichment (6-mer frequency, TF over GST control).

With TAGCGA, the binding signal is 1.19 fold enrichment (6-mer frequency, TF over GST control) in the experiment with ERF; 1.02 fold enrichment (6-mer frequency, TF over GST control) with ETV3L; 1.01 fold enrichment (6-mer frequency, TF over GST control) with ETS2; 1.02 fold enrichment (6-mer frequency, TF over GST control) in the experiment with SPDEF; 1 fold enrichment (6-mer frequency, TF over GST control) with ETV6.

As to GACTTT, the binding signal is 1.09 fold enrichment (6-mer frequency, TF over GST control) with ERF; 1.13 fold enrichment (6-mer frequency, TF over GST control) with ETV3L; 1.17 fold enrichment (6-mer frequency, TF over GST control) with ETS2; 1.2 fold enrichment (6-mer frequency, TF over GST control) with ETV7; 1.13 fold enrichment (6-mer frequency, TF over GST control) in the experiment with ELF5; 1.14 fold enrichment (6-mer frequency, TF over GST control) with ETV3. The binding signal with ETV6 is 1.14 fold enrichment (6-mer frequency, TF over GST control).

Consider TGTGCA, for which the binding signal in the experiment with ERF was 1.21 fold enrichment (6-mer frequency, TF over GST control); with ETV3L it was 1.06 fold enrichment (6-mer frequency, TF over GST control); with ETS2, 1.16 fold enrichment (6-mer frequency, TF over GST control); with SPDEF, 1.14 fold enrichment (6-mer frequency, TF over GST control); in the experiment with ETV3 it was 1.08 fold enrichment (6-mer frequency, TF over GST control); with ETV6, 1 fold enrichment (6-mer frequency, TF over GST control).

Consider AGCTGC, for which the binding signal in the experiment with ERF was 1.17 fold enrichment (6-mer frequency, TF over GST control); with ETV3L, 1.07 fold enrichment (6-mer frequency, TF over GST control); with ETS2, 1.17 fold enrichment (6-mer frequency, TF over GST control); with ETV7, 1.16 fold enrichment (6-mer frequency, TF over GST control); in the experiment with ELF5, 1.06 fold enrichment (6-mer frequency, TF over GST control); in the experiment with ETV3, 1.16 fold enrichment (6-mer frequency, TF over GST control). The binding signal with ETV6 was 1.11 fold enrichment (6-mer frequency, TF over GST control).

As for TGGTAG, the binding signal with ERF was 1.11 fold enrichment (6-mer frequency, TF over GST control); with ETV3L, 1.02 fold enrichment (6-mer frequency, TF over GST control); in the experiment with ETS2, 1.04 fold enrichment (6-mer frequency, TF over GST control); with ETV7, 1.18 fold enrichment (6-mer frequency, TF over GST control); with ELF5, 1.1 fold enrichment (6-mer frequency, TF over GST control); with ETV3, 1.1 fold enrichment (6-mer frequency, TF over GST control).

Turning to GCTGAC, the binding signal with ERF was 1.08 fold enrichment (6-mer frequency, TF over GST control); in the experiment with ETV3L, 1.09 fold enrichment (6-mer frequency, TF over GST control); with ETS2 it was 1.11 fold enrichment (6-mer frequency, TF over GST control); in the experiment with ETV7, 1.12 fold enrichment (6-mer frequency, TF over GST control); with ELF5, 1.05 fold enrichment (6-mer frequency, TF over GST control); with ETV3 it was 1.17 fold enrichment (6-mer frequency, TF over GST control). The binding signal in the experiment with ETV6 was 1 fold enrichment (6-mer frequency, TF over GST control).

GCGTTT: the binding signal is 1.1 fold enrichment (6-mer frequency, TF over GST control) in the experiment with ERF; 1.11 fold enrichment (6-mer frequency, TF over GST control) with ETV3L; 1.09 fold enrichment (6-mer frequency, TF over GST control) in the experiment with ETS2; 1.12 fold enrichment (6-mer frequency, TF over GST control) with ETV7; 1.12 fold enrichment (6-mer frequency, TF over GST control) in the experiment with ELF5; 1.19 fold enrichment (6-mer frequency, TF over GST control) with ETV3. Further, in the experiment with ETV6, the binding signal was 1.04 fold enrichment (6-mer frequency, TF over GST control).

With TAGCAG, the binding signal is 1.11 fold enrichment (6-mer frequency, TF over GST control) with ERF; 1.07 fold enrichment (6-mer frequency, TF over GST control) in the experiment with ETV3L; 1.02 fold enrichment (6-mer frequency, TF over GST control) with ETS2; 1.07 fold enrichment (6-mer frequency, TF over GST control) with ETV7; 1.05 fold enrichment (6-mer frequency, TF over GST control) in the experiment with ELF5.
